Screen size: about 310,000 compounds; about 14,000 (4.5%) showed an effect of 50% or more. The effect is printed as a negative number. The sample as a whole holds a higher share of strong results than the screen did.
molecular target: human ether-à-go-go-related gene (hERG) potassium channel (human, UniProt Q12809); experiment: primary screen, population patch clamp on CHO cells stably expressing hERG; higher = less effect of the substance
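Note: peak tail current of the secondary pulse compared with the same well before compound.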

Chain of human ether-à-go-go-related gene (hERG) potassium channel (Q12809 whole entry, looked up): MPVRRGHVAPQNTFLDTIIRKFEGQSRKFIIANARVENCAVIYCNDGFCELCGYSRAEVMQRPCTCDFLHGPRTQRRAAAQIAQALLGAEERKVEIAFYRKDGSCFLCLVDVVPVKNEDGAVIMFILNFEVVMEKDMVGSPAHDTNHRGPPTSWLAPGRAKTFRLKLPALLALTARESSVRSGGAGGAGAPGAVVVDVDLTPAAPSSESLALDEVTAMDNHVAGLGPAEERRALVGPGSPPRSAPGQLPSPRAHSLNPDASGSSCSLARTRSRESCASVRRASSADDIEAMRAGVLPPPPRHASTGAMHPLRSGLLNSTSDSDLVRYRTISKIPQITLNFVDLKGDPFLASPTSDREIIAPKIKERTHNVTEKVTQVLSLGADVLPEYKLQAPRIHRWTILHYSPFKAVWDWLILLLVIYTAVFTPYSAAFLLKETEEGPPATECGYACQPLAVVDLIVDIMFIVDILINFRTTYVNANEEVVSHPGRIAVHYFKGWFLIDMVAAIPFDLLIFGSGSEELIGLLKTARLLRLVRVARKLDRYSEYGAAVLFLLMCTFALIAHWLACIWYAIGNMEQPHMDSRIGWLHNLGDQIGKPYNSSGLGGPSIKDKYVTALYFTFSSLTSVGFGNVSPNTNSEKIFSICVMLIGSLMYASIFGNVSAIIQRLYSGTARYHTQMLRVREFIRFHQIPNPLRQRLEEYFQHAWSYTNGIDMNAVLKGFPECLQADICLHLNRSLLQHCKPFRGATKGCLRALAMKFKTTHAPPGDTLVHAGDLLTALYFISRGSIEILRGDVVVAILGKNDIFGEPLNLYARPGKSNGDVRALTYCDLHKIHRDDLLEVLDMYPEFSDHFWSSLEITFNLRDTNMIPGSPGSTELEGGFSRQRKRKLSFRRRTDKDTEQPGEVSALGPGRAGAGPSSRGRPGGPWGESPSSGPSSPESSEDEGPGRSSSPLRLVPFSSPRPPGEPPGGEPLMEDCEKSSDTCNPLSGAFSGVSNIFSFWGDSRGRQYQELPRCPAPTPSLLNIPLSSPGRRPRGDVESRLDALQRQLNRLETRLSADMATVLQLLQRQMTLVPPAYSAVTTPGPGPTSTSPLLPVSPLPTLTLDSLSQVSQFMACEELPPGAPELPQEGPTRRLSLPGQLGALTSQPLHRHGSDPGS

Row | Compound | hERG current change (%, negative = inhibition) at 10uM [%]
1 | O=C(N/N=C1/SCC(=O)N1Cc1ccco1)c1ccccc1F | 20.1
2 | CCOC(=O)C1C(=O)NC(c2ccccc2)=NC1c1ccc(O)c(OC)c1 (stereo not drawn) | 9.11
3 | O=C(c1ccco1)N1CCN(c2nc3ccccc3c(=O)n2-c2ccccc2)CC1 | -54.9
4 | O=C(NCCc1nnc2ccc(NCc3ccc(F)cc3)nn12)c1ccccc1 | -29
5 | O=C(Nc1ccccc1SCC1CSc2nc3ccccc3c(=O)n21)c1cccc(Cl)c1 (stereo not drawn) | -75.5
6 | Cc1cc(C)n2nc(CC(=O)NC3CCCCCC3)nc2n1 | 5.03
7 | CCCC1CCC(c2nc(-c3cccnc3)no2)CC1 (stereo not drawn) | 2.03
8 | Cc1ccc(S(=O)(=O)N2CCOC2CNC(=O)C(=O)NCc2ccccc2)cc1 (stereo not drawn) | -10.3
9 | CCOc1ccc(NC(=O)CN(C)C(=O)c2ccc(NC3CC3)c([N+](=O)[O-])c2)cc1OCC | -59
10 | Cc1ccc(S(=O)(=O)N2CCN(c3ccccc3)CC2)cc1C | 6.82
11 | O=C(NC1CCCN(Cc2ccc(Cl)cc2)C1)c1cnc2ccccn2c1=O (stereo not drawn) | -21.8
12 | CCCOc1ccc(-c2nnn(CC(=O)N3CCCCC3)n2)cc1 | 12.9
13 | CN1OC(Cn2cc(C#N)c(=O)n(C)c2=O)CC1c1ccccc1 (stereo not drawn) | 12.5
14 | O=C(c1ccccc1F)N(Cc1cccs1)C1CCS(=O)(=O)C1 (stereo not drawn) | 21.9
15 | COc1ccc2nc(/C=N/NC(=O)[C@H](C)NC(=O)OC(C)(C)C)ccc2c1 | -7.25
16 | Cc1cc(N2CCN(c3ccc(F)cc3)CC2)nc2cc(O)ccc12 | -75.9
17 | O=C(O)CCCC(=O)Nc1cccc(-c2nc3ccccc3[nH]2)c1 | 34.1
18 | COc1ccc(-n2cnc3cc(C(=O)N4CCOCC4)ccc32)cc1 | -15.6
19 | COC(=O)c1ccc(C(=O)N(CCN(C)C)c2nc3c(Cl)cccc3s2)cc1.Cl | -54.9
20 | O=C(c1ccccc1)n1ccn(-c2ccccc2)c1=S | -14.9
21 | CS(=O)(=O)N1CCc2cc(C(=O)Nc3ccccc3)ccc21 | -1.25

Row | Compound | hERG current change (%, negative = inhibition) at 10uM [%]
22 | CN1CCN(c2ccc(N)c(N3CCN(C)CC3)c2)CC1 | 13.4
23 | CCCCn1c(N)c(N(CCOC)C(=O)CSCc2cccc(C)c2)c(=O)[nH]c1=O | 9.08
24 | CCN(CC)CCOc1ccc2nc(N(C)C)sc2c1.Cl | 11.1
25 | C[n+]1c2n(c3ccccc31)N=C(c1ccc(-c3ccccc3)cc1)CS2.[Br-] | -79.7
26 | COc1ccc(CCNCc2c(-c3ccccc3)n(C)c3ccccc23)cc1.O=C(O)C(=O)O | -52.3
27 | COc1ccc(-n2nnnc2CNC(=O)C(=O)c2c[nH]c3ccccc23)cc1 | 6.27
28 | Cc1ccc(NC(=O)CSc2ccc(-c3cccnc3)nn2)cc1 | -12.3
29 | COc1ccc(/C=C2\S/C(=N/S(=O)(=O)c3cccs3)NC2=O)cc1 | 8.45
30 | O=C(c1ccc(F)cc1)n1c(=S)nc2ccccn21 | -1.25
31 | C/C(=N\NC(=O)CNC(=O)c1ccc2c(c1)OCCO2)c1ccco1 | 10.7
32 | Cc1nn(C)c(C)c1S(=O)(=O)N1CCCC(C(=O)NCCc2ccc(Cl)cc2)C1 (stereo not drawn) | -0.523
33 | Cc1ccc(OCc2n[nH]c(=S)n2C2CCCCC2)cc1 | 21
34 | CC1=C(C(=O)OCC2CCCO2)C(c2ccccc2Cl)NC(=O)N1 (stereo not drawn) | 14.1
35 | CCOc1ccccc1C(=O)Nc1ccsc1C(=O)OC | -0.813
36 | O=C(CNCc1cccnc1)Nc1cc(C(F)(F)F)ccc1N1CCOCC1.O=C(O)C(=O)O | -67
37 | CCOc1ccc(C(=O)OCC(=O)NCCCc2ccccc2)cc1 | 0.425
38 | COc1ccc(NC(=O)C2CCN(S(=O)(=O)c3ccc4[nH]c(=O)oc4c3)CC2)c(OC)c1 | 3.47
39 | O=C(CSc1nn(-c2ccc(Cl)cc2)c(=S)s1)N1CCN(C(=O)c2ccco2)CC1 | -70.5
40 | O=c1cc(N2CCCCC2)c(-c2ccccc2)nn1Cc1cccc(Cl)c1 | 0.996
41 | O=S(=O)(O)c1cnccc1Nc1cccc(C(F)(F)F)c1 | 5.95
42 | CC(=O)Nc1ccc(N2C(=O)CSC2c2ccc([N+](=O)[O-])cc2)cc1 (stereo not drawn) | -11.3

Row | Compound | hERG current change (%, negative = inhibition) at 10uM [%]
43 | Cc1ccc(C)c(Cn2c3ccccc3c3cnn(CC(=O)NCCN4CCOCC4)c(=O)c32)c1 | -45
44 | CCOC(=O)c1c(CN2CCCCC2C)oc2ccc(OC)cc12.Cl (stereo not drawn) | -58.9
45 | COCCSc1ccccc1C(=O)NCc1cccnc1 | 18.7
46 | CN(NC1OC(=O)c2ccccc21)c1ccc(C(F)(F)F)cc1[N+](=O)[O-] (stereo not drawn) | 34.2
47 | CCOC(=O)C1(CCOc2ccccc2)CCN(Cc2ccc3nonc3c2)CC1 | -17
48 | CCCCC(=O)Nc1ncc2c(n1)CC(C)(C)CC2=O | -5.63
49 | CC(=O)c1ccc(NC(=O)C2CCCN2S(=O)(=O)c2cccc3cccnc23)cc1 (stereo not drawn) | 7.11
50 | CCC(=NCCCn1ccnc1)c1c(O)n(-c2ccccc2)c(=O)[nH]c1=O | 7.4
51 | CC(=O)Nc1ccc(NCc2cccs2)cc1 | 6.07
52 | O=C(O)C1CSC(CCc2ccccc2)N1 (stereo not drawn) | 14
53 | Cc1cc(C)n(-c2ccc(NC(=O)C3CCN(Cc4ccccn4)CC3)cc2)n1 | -14.5
54 | O=C(c1cc(COc2c(F)cccc2F)on1)N1CCC(c2ccccc2F)C1 (stereo not drawn) | 20.4
55 | Cc1nc2scc(-c3cccs3)c2c(=O)n1CC(=O)O | 5.83
56 | CCOC(=O)c1cccc(C(=O)Oc2ccccc2)n1 | 14.6
57 | CCn1c(SCC(=O)Nc2ccc(OC)cc2)nc2nc3c(cc2c1=O)CCCC3 | -62.6
58 | O=S(=O)(NCc1ccc(C(F)(F)F)cc1)c1ccc(-n2cnnn2)cc1 | -22.2
59 | CCOC(=O)c1ccc(NC(=S)N(CCN2CCCCCC2)Cc2ccco2)cc1 | -78.3
60 | Cn1ccc(-c2ccccc2)c(C#N)c1=O | 3.34
61 | O=C(CN1CCCC1)Nc1ccc([N+](=O)[O-])cc1 | -22.6
62 | COc1ccccc1-n1ccnc1SCC(=O)NC(C)(C)C | 13.3
63 | CN1CCCN(C(=O)c2ccc(Cl)s2)CC1 | -93.3

Row | Compound | hERG current change (%, negative = inhibition) at 10uM [%]
64 | COC(=O)CN=Cc1c(C)[nH]n(-c2ccccc2)c1=O | -1.99
65 | CCOC(=O)N1CCN(C(=O)CNC(=O)c2ccc(Br)o2)CC1 | 11.7
66 | O=C(NCCc1nc2ccccc2[nH]1)/C(=C/c1ccco1)NC(=O)c1ccco1 | -17.3
67 | Cc1cccc(COCC(Cc2ccccc2)N2CCN(C(=O)c3cccc(Cl)c3)CCC2=O)c1 (stereo not drawn) | -15.1
68 | O=C(CSc1ccsc1[N+](=O)[O-])N1CCN(c2ccc(Cl)cc2)CC1 | 10
69 | O=C(c1ccc([N+](=O)[O-])cc1)N1CCSC1c1cccc(Cl)c1 (stereo not drawn) | -69.3
70 | O=C(OC(c1ccccc1)c1nccc2ccccc12)c1cc([N+](=O)[O-])cc([N+](=O)[O-])c1 (stereo not drawn) | 22.9
71 | Cc1ccccc1-c1cc(C(=O)NCc2cccs2)nn1CC1CC(c2cccc([N+](=O)[O-])c2)=NO1 (stereo not drawn) | 4.08
72 | COc1ccc(OC)c(CNCc2ccc3c(c2)OCO3)c1.O=C(O)C(=O)O | -4.43
73 | CC(OC(=O)c1cc(Br)ccc1O)C(=O)NC1(C#N)CCCCC1 (stereo not drawn) | 27.3
74 | Cc1ccc(Cl)c(NC(=S)N(CCCN2CCOCC2)Cc2ccco2)c1 | -35.3
75 | Cc1ccc2oc(C(=O)N3CCC(C(N)=O)(N4CCCCC4)CC3)c(C)c2c1 | -27
76 | COc1ccc([C@H]2[C@@H](C#N)[C@H](C#N)N3CCCN23)cc1 | 14.2
77 | CCN(CC)S(=O)(=O)c1cc(C(=O)Nc2cccnc2Cl)ccc1Cl | 8.87
78 | CC(=O)Nc1ccc(S(=O)(=O)NCCC(=O)Nc2ccc(C)c(F)c2)cc1 | -0.433
79 | O=C(CCS(=O)(=O)c1ccc2c(c1)NC(=O)CS2)NCCc1ccccc1 | 8.31
80 | COC(=O)C1=C(C)N=C2SCCC(=O)N2C1/C=C/c1ccccc1 (stereo not drawn) | -16.8
81 | CCCn1c(SCC(=O)NCc2ccco2)nnc1-c1ccncc1 | 19.9
82 | O=C(CN1CCN(C(=O)c2cccc(F)c2)CC1)Nc1ccccc1F | -70.1
83 | CCCCC(=O)N1C/C=C\[C@H](c2ccc(OC)cc2)N(Cc2ccc(F)cc2)C(=O)[C@@H]1C | -68.6
84 | O=C1CCCc2c1cc(C(=O)Nc1ccc(Cl)cn1)c(=O)n2-c1ccccc1 | -60.1
